Broadly, the AC50 is the midpoint of the concentration-response curve, whichever way the signal moves.

Where “and” joins values, the source holds several entries; their conditions need not be identical. Equal entries are not always repeated. Inconclusive results are not listed. Calls of active or inactive are those of the source. Rule for the calls: active = hit-call score of the fitted dose curve at least 0.9, where 1 is the maximum; inconclusive = response in the unintended direction; inactive = score below 0.9.

From PubChem BioAssay (EPA / NIEHS) come the findings set out here.

The target in the assay is Estrogen receptor (Homo sapiens) (UniProt P03372). The experiment in a line: NVS_NR_hER: NovaScreen (NVS) Nuclear Receptor Binding Assay for human Estrogen Receptor (ER) (AID 2283348). The method, then: NVS_NR_hER is a biochemical, single-readout assay that uses extracted gene-proteins from MCF7 in a cell-free assay. Measurements were taken 18 hours after chemical dosing in a 96-well plate.NVS_NR_hER is one of one assay component(s) measured or calculated from the NVS_NR_hER assay. It is designed to make measurements of radioligand binding, a form of binding reporter, as detected with scintillation counting signals by Lysate-based radiodetection technology.Data from the assay component NVS_NR_hER was analyzed into 1 assay endpoint. This assay endpoint, NVS_NR_hER, was analyzed in the positive analysis fitting direction relative to DMSO as the negative control and baseline of activity. Using a type of binding reporter, loss-of-signal activity can be used to understand changes in the binding as they relate to the gene ESR1. Furthermore, this assay endpoint can be referred to as a primary readout, because the performed assay has only produced 1 assay endpoint. To generalize the intended target to other relatable targets, this assay endpoint is annotated to the nuclear receptor intended target family, where the subfamily is steroidal.
Sequence of Estrogen receptor (Homo sapiens) (P03372 whole entry, looked up): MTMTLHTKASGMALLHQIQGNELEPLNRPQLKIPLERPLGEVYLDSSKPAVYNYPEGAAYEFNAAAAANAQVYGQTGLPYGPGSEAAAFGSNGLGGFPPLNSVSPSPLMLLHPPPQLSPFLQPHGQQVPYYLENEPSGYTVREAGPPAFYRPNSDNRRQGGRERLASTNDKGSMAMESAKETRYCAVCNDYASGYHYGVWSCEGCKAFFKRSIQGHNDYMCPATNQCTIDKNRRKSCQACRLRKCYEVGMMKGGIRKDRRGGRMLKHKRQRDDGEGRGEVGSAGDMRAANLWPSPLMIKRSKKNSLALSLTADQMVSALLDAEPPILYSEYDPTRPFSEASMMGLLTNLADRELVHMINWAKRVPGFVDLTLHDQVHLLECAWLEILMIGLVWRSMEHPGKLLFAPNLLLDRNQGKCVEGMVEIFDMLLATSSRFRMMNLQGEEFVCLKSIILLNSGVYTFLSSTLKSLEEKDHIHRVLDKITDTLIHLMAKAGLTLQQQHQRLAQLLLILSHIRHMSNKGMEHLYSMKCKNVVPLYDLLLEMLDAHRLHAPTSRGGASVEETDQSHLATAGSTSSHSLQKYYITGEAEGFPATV
Binding assays used specific radioligands (tritiated, iodinated) with non-radioactive competitive displacement ligands in agonist or antagonist protocols (as indicated) and various reference compounds and inhibitors to titrate specific binding to receptors and transporters. Most enzyme assays (CYPs, kinases, phosphatases, proteases, HDACs) used recombinant protein and specific substrates (fluorescence mostly, some colorimetric and radioactive) and inhibitors, followed by a biochemical separation of substrate and product. All assays for the biochemical HTS were initially run in duplicate at a single concentration (10 uM for CYP450 assays and 25 uM for all others). […] Each assay was run with positive and negative controls, and concurrent controls on every plate. The follow-up (secondary) screen tested active chemical-pairs in concentration series, as well as a few additional assays not tested in the primary screen, some selected negative inactives, and several cases re-run in the concentration series for confirmatory purposes.
Regarding `N=C(N)c1ccc(OCCCCCOc2ccc(C(=N)N)cc2)cc1`, the outcome was inactive.

In the case of `Oc1c(Cl)cc(Cl)cc1Sc1cc(Cl)cc(Cl)c1O`, the outcome was inactive. As for `CCCCCCCCCCCC[N+](C)(C)CCCCCCCCCCCC`, the AC50 is 46.8 µM (active).

With `CC1=CC(=O)c2ccccc2C1=O`, the outcome was inactive. For the compound `C=CC(C)(CCC=C(C)C)OC(C)=O` (centres undefined), the AC50 was 6.92 µM (active).

Consider `Cc1cc(Cc2cc(C)cc(C(C)(C)C)c2O)c(O)c(C(C)(C)C)c1`, for which the outcome was inactive. As to `c1ccc(CNc2ncnc3c2ncn3C2CCCCO2)cc1` (centres undefined), the compound was called inactive. As for `Oc1ccc(Cc2ccccc2O)cc1`, the call was inactive. For `O=C1Cc2ccccc2N1c1c(Cl)cccc1Cl`, the outcome was inactive. Turning to `CCOC(=O)c1nc(C(Cl)(Cl)Cl)n(-c2ccc(Cl)cc2Cl)n1`, the compound was called inactive. Still for that read-out and setting: the same measure for `C=CC(=O)OCC(CO)(COCC(COC(=O)C=C)(COC(=O)C=C)COC(=O)C=C)COC(=O)C=C`: “inactive”; for `O=C(Nc1cccc([N+](=O)[O-])c1)c1cc2ccccc2cc1O`: “inactive”.

For `Nc1cc(Cl)c(-c2cc(Cl)c(N)cc2Cl)cc1Cl`, the AC50 was 0.0384 µM (active). Regarding `CCCCCCc1ccc(N)cc1`, the result was inactive. On to `O=C(Nc1ccc(Cl)c(Cl)c1)c1cc(Cl)cc(Cl)c1O`, for which the AC50 was 25 µM (active). As to `C[C@]12CC[C@@H]3c4ccc(O)cc4CC[C@H]3[C@@H]1CC[C@@H]2OC(=O)CCC1CCCC1`, the AC50 was 0.00446 µM (active).

As to `NC(=NCCCCCCN=C(N)/N=C(\N)Nc1ccc(Cl)cc1)/N=C(\N)Nc1ccc(Cl)cc1`, the AC50 was 9.07 µM (active) and 13.5 µM (active) and 19.2 µM (active). On the same count and under the same terms, the same measure for `CCCCCCOC(=O)c1ccc(O)cc1`: 5.86 µM (active).

For the compound `CCCCCC(C)OC(=O)COc1ccc(Cl)c2cccnc12` (centres undefined), the compound was classed as inactive. Same read-out and setting: the same measure for `O=C(c1cc(O)c(O)c(O)c1)c1ccc(O)c(O)c1O`: “inactive”.

Regarding `NNc1nc(-c2ccc([N+](=O)[O-])cc2)cs1`, the outcome was inactive.

As to `NCc1cccc(CN)c1`, the compound was called inactive. On to `CCc1ccccc1O`, for which the compound was called inactive. Take `CCCCCCCCCCCCCC[n+]1ccccc1`: the compound was classed as inactive.
